# Most compounds without a hit are left out; they make up all but 11% or so of the library.
# HEK293 tox: cytotoxic compounds in HEK 293 cells. HEK 293 viability, ATP luminescence (CellTiter-Glo), 48-72 h. Potency, µM (doses to about 115 µM), for inactives: top-dose activity change, negative = cytotoxicity, actives largely listed as inhibitors. 6.6% of 94,000 active; also: % is scaled to controls: 0 for no effect and ±100 for the full control effect; nearly all actives have a fitted effect of over 60% in size
#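 CellTiter-Glo luminescence (cellular ATP) was read after 48 or 72 hr of compound exposure at 37 degree Celsius. Cells were HEK 293 plated at 250 cells/well.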
# NIH3T3 tox: kills NIH 3T3 cells; NIH 3T3 viability, CellTiter-Glo ATP luminescence, 48-72 h; Potency, µM (highest dose often 96.7 µM), for inactives: top-dose activity change, negative = cytotoxicity, hits mostly inhibitors; 4.3% of 94,000 active; AID 1345082; also: % is scaled to controls: 0 for no effect and ±100 for the full control effect; nearly all actives have a fitted effect of over 55% in size
#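 Cytotoxicity is measured as loss of cellular ATP: NIH 3T3 cells (400/well) are exposed to compound for 48 or 72 hr at 37 °C, then CellTiter-Glo luminescence is imaged after 10 min at room temperature.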
# NPR1 antag: blocks ANP-stimulated signaling of human Npr1 receptor | P16066 | HEK293 hNpr1 GloSensor cGMP, ANP-stimulated luminescence | Potency, µM (highest dose often 46.3 µM), inactives show at the highest dose activity change, negative = inhibition, actives largely listed as inhibitors | 1.6% of 76,000 active; calls by dose curve; also: % is scaled to controls: 0 for no effect and ±100 for the full control effect; nearly all actives have a fitted effect of over 60% in size
#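 Compound pre-incubated 30 min at room temperature on GloSensor-loaded HEK293 cells stably carrying hNpr1 and the pGS-40F cGMP biosensor. Stimulation uses hNppA at 0.1 nM final; luminescence is taken at baseline and 20 min post-agonist.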
# FLuc inh: blocks purified firefly luciferase enzyme activity; AID 1347043; purified P. pyralis luciferase, luminescence, biochemical; Potency, µM (doses to about 115 µM), most hits filed as inhibitors; P08659; 2.5% of 76,000 active; also: % is scaled to controls: 0 for no effect and ±100 for the full control effect; nearly all actives have a fitted effect of over 65% in size
#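 FLuc 10nM, D-luciferin 10uM, ATP 10uM, Mg acetate 10mM, Tris acetate pH 7.5, Tween/BSA; cpd qHTS; enzyme added last; CCD luminescence.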
# Npr1 antag conf: confirmation of human Npr1 natriuretic peptide receptor antagonists. shares compounds with NPR1 antag. Potency, µM (top dose mostly 57.6 µM), for inactives: at the highest dose activity change, negative = inhibition, usual class: inhibitors. HEK293 hNpr1 cGMP GloSensor luminescence, ANP-stimulated. 76% of 1,400 active; calls by dose curve; also: nearly all actives have a fitted effect of over 70% in size
# Npr2 selectivity: hNpr2 antagonism, selectivity versus Npr1; Potency, µM (titrated, usually from 57.6 µM), inactives show at the highest dose activity change, negative = inhibition, actives largely listed as inhibitors; shares compounds with NPR1 antag; 67% of 1,400 active; HEK293 hNpr2 GloSensor cGMP luminescence, CNP-stimulated; AID 1347046; calls by dose curve; also: nearly all actives have a fitted effect of over 70% in size
# Target sequence (P20594 whole entry, looked up): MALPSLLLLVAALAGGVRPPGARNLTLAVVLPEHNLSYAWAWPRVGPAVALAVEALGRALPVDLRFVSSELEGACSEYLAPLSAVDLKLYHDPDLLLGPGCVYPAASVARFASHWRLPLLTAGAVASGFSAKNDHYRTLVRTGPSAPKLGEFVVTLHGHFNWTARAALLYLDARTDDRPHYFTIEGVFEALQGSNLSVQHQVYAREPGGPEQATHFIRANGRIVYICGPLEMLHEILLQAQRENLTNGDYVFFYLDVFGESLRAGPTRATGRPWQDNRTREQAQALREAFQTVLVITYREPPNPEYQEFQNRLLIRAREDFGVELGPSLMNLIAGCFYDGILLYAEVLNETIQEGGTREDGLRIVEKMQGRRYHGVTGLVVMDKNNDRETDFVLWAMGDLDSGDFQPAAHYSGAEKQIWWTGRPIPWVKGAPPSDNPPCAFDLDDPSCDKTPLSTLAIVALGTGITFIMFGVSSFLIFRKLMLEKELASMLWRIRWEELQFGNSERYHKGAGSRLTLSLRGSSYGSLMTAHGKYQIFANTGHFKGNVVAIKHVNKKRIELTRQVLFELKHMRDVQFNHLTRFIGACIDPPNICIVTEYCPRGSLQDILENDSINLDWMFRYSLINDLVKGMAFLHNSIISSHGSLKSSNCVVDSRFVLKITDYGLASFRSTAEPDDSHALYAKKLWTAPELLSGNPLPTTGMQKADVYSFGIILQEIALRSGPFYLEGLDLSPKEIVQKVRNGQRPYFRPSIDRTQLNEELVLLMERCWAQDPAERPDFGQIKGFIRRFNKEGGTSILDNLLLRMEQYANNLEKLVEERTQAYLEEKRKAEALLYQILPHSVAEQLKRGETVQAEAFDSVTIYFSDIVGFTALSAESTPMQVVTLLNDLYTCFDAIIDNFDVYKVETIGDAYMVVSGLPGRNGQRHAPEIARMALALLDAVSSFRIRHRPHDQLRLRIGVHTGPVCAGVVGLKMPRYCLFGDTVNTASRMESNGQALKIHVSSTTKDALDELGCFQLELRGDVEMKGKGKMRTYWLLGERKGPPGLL
# FLuc inh counter: inhibits firefly luciferase, false Npr1 antagonist flag; shares compounds with NPR1 antag; purified FLuc enzyme, luminescence, Km substrate; Potency, µM (top dose mostly 57.6 µM), without a hit: top-dose activity change, negative = inhibition, most hits filed as inhibitors; 0.7% of 1,400 active; also: 0% is about no effect
# GloSensor cGMP: control cell line activity, Npr1 antagonist counter-screen; shares compounds with NPR1 antag; HEK293 GloSensor cGMP, SNP-stimulated, luminescence; Potency, µM (top dose mostly 57.6 µM), for the others: top-dose activity change, negative = inhibition, most hits filed as inhibitors; 69% of 1,400 active; AID 1347051; calls by dose curve; also: % is scaled to controls: 0 for no effect and ±100 for the full control effect; nearly all actives have a fitted effect of over 70% in size
# The depositor's hits bear a star; i = inactive; u = inconclusive; x = no result given; [ ] = remark or other dose. Unless noted, calls follow the shape of the dose curve; as a rule, active = well fitted curve in the direction sought with a large enough effect; inconclusive = small, poorly fitted or top-dose-only effect, or another doubt; inactive = no such curve, though single readings can be large; an effect the other way counts as inactive or inconclusive. Potency is read from the fitted curve at half-maximal effect.
SMILES,HEK293 tox,NIH3T3 tox,NPR1 antag,FLuc inh,Npr1 antag conf,Npr2 selectivity,FLuc inh counter,GloSensor cGMP
COC(=O)c1ccccc1NC(=O)Cn1cccc1-c1nc(-c2ccc(OC)c(F)c2)no1,11%,4%,1%,i,x,x,x,x
Cc1nc(N2CCC(C(=O)NCc3cccc(Cl)c3)CC2)cc(C(F)(F)F)n1,u,u,10µM*,i,19µM*,19µM*,7%,17µM*
O=C(NCc1ccc2c(c1)OCO2)c1csc(N2CCN(c3ccc(F)cc3)CC2)n1,28µM*,u,10µM*,i,8.6µM*,11µM*,-1%,9.7µM*
CC(Oc1ccccc1)C(=O)N1CCC(n2cc(-c3nc(-c4ccccc4)no3)nn2)CC1 (stereo unspecified),20µM*,u,18µM*,i,24µM*,22µM*,-24%,24µM*
O=C(c1ccccc1)N1CCC2(CC1)N=C(c1ccc(Br)cc1)NO2,u,u,16µM*,i,27µM*,u,1%,u
COCCCn1c(=O)c(C(=O)N2CCN([S+](=O)([O-])c3ccc(C)cc3)CC2)nc2cccnc21,3%,-15%,x,x,x,x,x,x
Cc1ccc(NC(=O)Cn2nc3n(c2=O)CCCC3)cc1Cl,11%,-6%,1%,i,x,x,x,x
Cn1cnc2ccc(-c3cccc(C(F)(F)F)c3)nc2c1=O,u,u,-10%[70.6 µM],i,x,x,x,x
COc1cccc(-c2noc(CC3CCN(C(=O)c4ccc(C)cc4)CC3)n2)c1,u,u,3.5µM*,i,4.8µM*,5.4µM*,2%,4.3µM*
Cc1cc(C)n(Cc2ccc(C(=O)N3CCC4(CC3)CCC(O)(CN(C)C)CC4)o2)n1,5%,0%,3%,i,x,x,x,x
Cc1nn(C)c(C)c1CCN(C)C(=O)CCC1CCN(C(=O)c2ccccc2F)CC1,1%,-12%,3%,i,x,x,x,x
O=C(Nc1ccc(Cl)cc1)c1nc2c(o1)CCN(CC1CCCC1)CC2,u,u,28µM*,i,35µM*,31µM*,-14%[86.2 µM],25µM*
COc1cc(-c2cc(C)c3c(OC)ccc(OC)c3n2)cc2c1OCCNC2,u,20µM*,u,i,u,u,-1%,2%
CCCN(C)c1nccnc1OC1CCN(C(=O)CC)C1 (stereo unspecified),-5%,-19%,4%,i,x,x,x,x
Cc1cn2nc(C(=O)Nc3ccccc3F)cc2c(N(C)Cc2ccccc2)n1,-27%,-27%,15%,i,x,x,x,x
CN(C)C(=O)c1cc(-c2ccccc2F)cc2c1OCCN2Cc1cccnc1,u,-28%[138 µM],-25%[70.6 µM],i,u,-25%[86.2 µM],1%[86.2 µM],-25%[86.2 µM]
O=C(c1ccncc1)N1C2CCC1CN(c1ccc(C(F)(F)F)cc1)C2,u,u,x,x,24µM*,22µM*,1%,22µM*
COC(=O)N1CCCC(C(=O)N2CCC(c3nc4ncccc4[nH]3)C2)C1 (stereo unspecified),1%,-6%,x,x,x,x,x,x
CC(=O)Nc1ccc(-c2nnc3n2CCN(C(=O)c2ccc(Cl)cc2)C3)cc1,-1%,-10%,x,x,x,x,x,x
CC(=O)N1CCC([C@@H]2CN(Cc3ccccc3C(F)(F)F)C[C@H]2CO)CC1,-13%,-7%,6%,i,x,x,x,x
COC1CCN(C(=O)C2(C)CN(Cc3ccccc3)Cc3ccc(Nc4ccccc4)nc32)CC1 (stereo unspecified),u,u,-17%,i,x,x,x,x
COc1ccc(NC(=O)c2ccc3oc(-c4cccnc4OC)nc3c2)cc1,u,-22%[138 µM],x,x,x,x,x,x
CC(=O)Nc1cccc(-c2csc(CN3CCCC(C)(NC(C)=O)C3)c2)c1 (stereo unspecified),u,-14%[138 µM],-1%[70.6 µM],i,x,x,x,x
COc1cccc(-c2ccc(CN3CCCC3C(=O)N3CCOCC3)cc2)c1 (stereo unspecified),u,-26%,x,x,x,x,x,x
O=C(Nc1ccc(Cl)cc1)c1nc2c(o1)CCN(Cc1cc(F)ccc1F)CC2,u,u,13µM*,i,16µM*,13µM*,0%[86.2 µM],9.9µM*
SMILES,HEK293 tox,NIH3T3 tox,NPR1 antag,FLuc inh,Npr1 antag conf,Npr2 selectivity,FLuc inh counter,GloSensor cGMP
O=C(Cn1nc2c(cc1=O)CCCCC2)Nc1nc2ccccc2s1,u,-7%,3%,i,x,x,x,x
CCn1cc(CN(C)C(=O)c2oc3c(C)c(C)ccc3c2C)cn1,u,u,-12%,i,x,x,x,x
O=C(C1CCCC1)N1CC2(CCN(Cc3ccccn3)C2)OCc2ccccc21 (stereo unspecified),u,-17%,x,x,x,x,x,x
COc1ccc(NC(=O)Cc2c[nH]c3ncc(-c4ccccc4C)cc23)cc1,79µM*,u,35µM*,i,25µM*,18µM*,-8%[86.2 µM],31µM*
COc1ccc(CNC(=O)C2CCCN2Cc2ccc(-c3cncnc3)cc2)cc1 (stereo unspecified),u,-27%,x,x,x,x,x,x
COc1ccc(C2Cn3nnc(C(=O)N4CCN(C(=O)c5cccc(F)c5)CC4)c3CO2)cc1 (stereo unspecified),u,u,u,i,22µM*,22µM*,-1%,22µM*
COc1ccc(NC(=O)c2cc3n(n2)CC(c2ccc4c(c2)OCO4)OC3)cc1Cl (stereo unspecified),u,-4%,u,i,u,-26%,-4%,u
COc1ccc(C(=O)N2CCC3(CC2)N=C(c2ccc(Cl)cc2)NO3)cc1,u,-16%,10µM*,i,17µM*,19µM*,-13%,9.7µM*
COC(=O)CNC(=O)C1CCN(Cc2ccccc2-c2cccnc2)CC1,1%,-16%,x,x,x,x,x,x
CNC(=O)c1cc(C)nc2onc(C3CCN(C(=O)NC(C)C)C3)c12 (stereo unspecified),-9%,-20%,x,x,x,x,x,x
O=C(c1cc(F)ccc1F)N1CCC(Cc2nc(-c3ccccc3)no2)CC1,u,u,5.6µM*,i,7.7µM*,9.7µM*,-15%,8.6µM*
